Screens (PubChem BioAssay)
In the library only some 3.1% were active in any assay of this set; here they are far more common.
SIRT5 inh – inhibitors of human sirtuin-5 desuccinylase; Q9NXA8; Purified SirT5, succinyl-peptide AMC, trypsin-coupled fluorescence; inhibition, % at 15 µM; hit rate 1.1% among 330,000; in the data active means inhibition above about 15%
ERAP1 inh – ERAP1 (human) enzyme inhibition; AID 652197; hit rate 0.15% among 340,000; recombinant ERAP1, Leu-AMC fluorescence, 60 min; inhibition, % at 10.7 µM;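 active means mean replicate inhibition of at least 30%, or all replicates individually reaching that 30% level; inactive means mean below 30% and not every replicate reaching it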;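 further: 0% = neutral control wells and 100% = L-leucinethiol positive control wells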
CASP6 VEID inh – caspase-6 (human) enzyme inhibition; P55212; purified caspase-6, Z-VEID-R110 cleavage fluorescence; inhibition, % at 12.5 µM; hit rate 0.53% among 350,000; AID 686996;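 active means mean inhibition across replicates at least about 35%, with every replicate also reaching that limit, limit read from the data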;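 further: 0% = median of neutral control wells and 100% = no fluorescence left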
Target sequence (P55212 24-179 limits assumed): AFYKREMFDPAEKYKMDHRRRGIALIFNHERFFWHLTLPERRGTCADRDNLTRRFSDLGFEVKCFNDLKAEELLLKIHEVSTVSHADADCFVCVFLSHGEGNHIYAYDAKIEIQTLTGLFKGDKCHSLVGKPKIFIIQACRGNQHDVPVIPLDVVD
Target sequence (P55212 194-293 limits assumed): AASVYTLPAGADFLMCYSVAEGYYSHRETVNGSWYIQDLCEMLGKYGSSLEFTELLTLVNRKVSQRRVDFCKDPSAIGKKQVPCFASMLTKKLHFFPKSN
FGF22 binding – shifts melting point of recombinant human FGF22. Q9HCT0. hit rate 1.5% among 340,000. activity (Tm shift, normalised), % at 9.99 µM. recombinant FGF22 thermal shift, SYPRO orange fluorescence; percent of sucrose octasulfate shift, DMSO zero;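 active means mean Tm shift, scaled 0 neutral to 100 positive control, at about 1.3% or above, every replicate too, limit read from the data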
Target sequence (Q9HCT0 whole entry, looked up): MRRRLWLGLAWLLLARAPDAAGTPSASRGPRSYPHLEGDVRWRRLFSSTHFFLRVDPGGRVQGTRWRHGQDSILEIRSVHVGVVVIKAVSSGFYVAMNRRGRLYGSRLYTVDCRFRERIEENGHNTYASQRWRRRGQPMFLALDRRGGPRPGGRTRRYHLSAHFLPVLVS
An asterisk follows results filed as active; · = no result given; ! = not confirmed by another sample.

SMILES	SIRT5 inh	ERAP1 inh	CASP6 VEID inh	FGF22 binding
O=[N+]([O-])c1cccc(OCCCN2CCC(Cc3ccccc3)CC2)c1	-2.8	-3.5	-3.0	0.1
Nc1ccc(S(=O)(=O)c2ccc(N)c(N)c2)cc1	2.9	0.4	4.6	0.1
O=C(O)c1cccc2cccc(-c3c4ccc(=O)c(O)c-4oc4c(O)c(O)ccc34)c12	36.7*	-1.0	98.6*	-0.3
CCCNC(=O)N1CC(=O)N2[C@H](CO)[C@@H](c3ccc(-c4ccc(F)cc4)cc3)[C@@H]2C1	25.8*	1.4	0.4	·
COc1ccc(Cl)cc1NC(=O)c1cccc(NC(=O)CCC(=O)O)c1	18.7*	7.1	-2.0	0.2
CCN(CC)Cc1oc(CO)cc(=O)c1O	0.3	-4.5	7.3	43.1*
COCC(=O)N1C[C@@H](C)[C@@H](OC)CN(C)C(=O)c2ccc(NC(=O)NC(C)C)cc2OC[C@H]1C	-5.9	5.3	-4.3	0.2
C[C@@H]1CN([C@@H](C)CO)C(=O)c2cccc(NC(=O)Nc3ccc(C(F)(F)F)cc3)c2O[C@@H]1CN(C)C(=O)Nc1ccc(C(F)(F)F)cc1	0.9	0.9	-2.8	0.1
C[C@@H]1CN([C@@H](C)CO)C(=O)c2cc(NS(C)(=O)=O)ccc2O[C@H]1CN(C)Cc1ccc(C(F)(F)F)cc1	3.7	-1.2	4.3	0.4
Oc1ccccc1C(=S)N1CCN(c2cccc(Cl)c2)CC1	-3.5	-0.4	3.5	0.2
Cc1ccc(C)c(NC(=S)NC(C)C(c2ccccc2)N2CCN(C)CC2)c1 (stereo not given)	-0.7	-1.9	0.1	0.1
O=C(CCn1c2c(c3ccccc31)CCCC2)NNC(=O)c1ccc([N+](=O)[O-])cc1	4.9	-7.9	4.7	0.0
Cc1cccc(C)c1OCC(=O)Nn1c(=O)[nH]c2ccccc2c1=O	-4.0	-2.7	0.1	43.1*
Cc1ccc(S(=O)(=O)NCC(=O)OCC(=O)NCc2ccc3c(c2)OCO3)cc1	0.7	2.5	2.0	0.1
C[C@H]1CN([C@@H](C)CO)C(=O)c2cc(NC(=O)CCC(F)(F)F)ccc2O[C@H]1CN(C)Cc1ccc(C(F)(F)F)cc1	19.8*	1.3	1.6	-0.5
Cc1ccc(SC(C)C(=O)NCc2ccncc2)cc1 (stereo not given)	0.1	81.6*	-1.4	0.2
O=S(=O)(N[C@H]1CC[C@H](CCn2cc(-c3cccc(F)c3)nn2)O[C@H]1CO)c1ccc(F)cc1	24.8*	-1.7	0.3	0.4
COc1ccc([Si](C)(C)[C@@H]2[C@@H](CCO)O[C@]3(C(=O)N(Cc4cccc(NC(C)=O)c4)c4ccccc43)[C@H]2C)cc1	20.6*	-2.3	1.4	-0.8
CSC(=NS(=O)(=O)c1ccc(N)cc1)NS(=O)(=O)c1cccs1	53.3*	-5.1	7.9	0.5
O=C(O)c1cccc(N2C(=O)c3cccc4cccc(c34)C2=O)c1	1.8	-1.9	0.1	0.0
C[C@@H]1CN([C@@H](C)CO)C(=O)c2cc(Br)cnc2O[C@H]1CN(C)C(=O)C1CCCCC1	18.3*!	-1.9	0.4	0.2
O=C(CN1C(=O)C2C3C=CC(C4CC34)C2C1=O)Nc1cnc2ccccc2c1 (stereo not given)	2.0	0.7	0.7	44.1*
Cc1noc(C)c1NC(=O)N(C)C[C@@H]1Oc2ccc(NS(=O)(=O)c3ccc(F)cc3)cc2CC(=O)N([C@@H](C)CO)C[C@@H]1C	-5.4	-0.3	-1.5	0.1
COc1ccc(C2C3=C(CCCC3=O)N(CC(=O)O)C3=C2C(=O)CCC3)cc1Cl	-23.5	30.9*	17.0	-0.1
CC(C)(C)[S@@](=O)N1Cc2cc(C(=O)NCc3ccc4c(c3)OCO4)nc(-c3cccc(-c4ccncc4)c3)c2[C@H]1CCO	·	-1.0	-4.3	0.0
SMILES	SIRT5 inh	ERAP1 inh	CASP6 VEID inh	FGF22 binding
CCCNC(=O)N[C@@H]1C=C[C@@H](CC(=O)NC2CCC2)O[C@H]1CO	-10.9	-3.0	-1.9	0.0
O=C(CN1CCN(S(=O)(=O)c2ccccc2[N+](=O)[O-])CC1)NC(=O)NCc1ccco1	-2.0	-0.6	5.8	42.9*
O=[N+]([O-])c1ccc(CSc2nnc(SCc3ccccc3)s2)cc1	-2.0	-1.9	1.6	43.6*
Cc1cccc(NC(=O)CN2C(=O)S/C(=C\c3cccn3-c3cccc(C(=O)O)c3)C2=O)c1	0.4	-0.5	28.2	43.4*
O=c1c2ccccc2sn1-c1ccc(Cl)cc1Cl	-0.5	81.4*	-0.5	42.7
CCOc1ccc(CCNC(=O)CCOc2cc(C)ccc2C)cc1OCC	-4.7	-0.8	0.8	1.9*
O=C(N/N=C/C=C\c1ccco1)c1cccs1	0.8	7.7	33.9	43.9*
CCCCCCCn1c(=N)n(CC(O)c2ccco2)c2ccccc21 (stereo not given)	-0.3	-1.1	3.0	43.7*
C[C@@H]1CN([C@@H](C)CO)C(=O)Cc2cc(NC(=O)C3CCCCC3)ccc2O[C@H]1CN(C)Cc1ccccc1	5.3	-1.8	-0.3	0.0
CC(C)CC#Cc1ccc2c(c1)O[C@@H](CN(C)C(=O)c1cnccn1)[C@H](C)CN([C@@H](C)CO)S2(=O)=O	2.2	-0.1	0.5	-0.2
C[C@@H]1CN([C@H](C)CO)C(=O)c2cc(-c3ccncc3)cnc2O[C@H]1CN(C)C(=O)Nc1ccc2c(c1)OCO2	9.8	8.7	1.2	-0.4
C[C@H]1CN([C@@H](C)CO)C(=O)c2cc(-c3ccccc3F)cnc2O[C@@H]1CN(C)C(=O)C1CC1	-3.3	-1.2	-1.9	-0.1
C[C@H](CO)N1C[C@H](C)[C@H](CN(C)Cc2ccc(C(=O)Nc3ccccc3N)cc2)Oc2ccc(NC(=O)Cn3cnnn3)cc2CC1=O	·	-0.4	-0.3	0.3
O=C(C1COc2ccccc2O1)N1CCN(c2ccc(F)cc2)CC1 (stereo not given)	-2.1	-0.8	-0.8	·
CC(NC(=O)C1CCN(S(=O)(=O)c2ccc3nc4c(c(C(=O)O)c3c2)CCCC4)CC1)c1ccccc1 (stereo not given)	7.5	-6.7	51.9*	-0.3
CC1=NNC(=O)C1CCC(=O)N/N=C(/C)c1ccc([N+](=O)[O-])cc1 (stereo not given)	0.0	1.3	-0.8	43.0*
CCCNC(=O)N1CC(=O)N2[C@H](CO)[C@H](c3ccc(-c4cccc(C)c4)cc3)[C@@H]2C1	-0.2	1.0	2.7	0.7
CCN1CCCC1CNS(=O)(=O)c1cccc(C(F)(F)F)c1 (stereo not given)	5.5	30.3*	-1.7	0.7
CN1CCN(C(=O)C[C@H]2CC[C@H]3[C@@H](COC[C@@H](O)CN3Cc3ccc(Oc4ccccc4)cc3)O2)CC1	-5.1	0.4	-3.1	-0.1
CC1=NCCN1CCNC(=O)Nc1ccc(F)cc1	17.0*	·	-2.2	0.1
O=C(N/N=C/C=C/c1ccco1)c1ccncc1	4.7	2.9	12.6	0.1
O=C(C1COc2ccccc2O1)N1CCN(c2ccccc2O)CC1 (stereo not given)	17.3*	3.8	4.0	0.0
CN1CCN(C(=O)c2cnn(-c3ccccc3)c2NC(=O)c2ccccc2)CC1	-10.3	-2.4	3.0	43.4*
C[C@H](CO)N1C[C@H](C)[C@H](CN(C)C)Oc2ccc(NC(=O)CCCCCC(=O)Nc3ccccc3N)cc2CC1=O	0.6	-0.9	-0.9	0.0
Cc1cc(Br)ccc1SCC(=O)OC/C(O)=C(\C#N)c1nc2ccccc2[nH]1	21.2*	-1.2	-7.2	·
